The supplement of paper PMC6555819

Tested on: RARb:RXRa (NR concentration 270 nM, RXRa partner concentration 90 nM)
Assay: PBM binding z-score (relative to random genomic background probes); higher = stronger binding; sequences stand for … in GC…GCGATTGACAGCGTAGAATGAAGG
Procedure, shortened: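 Custom Agilent 4×180K protein-binding microarrays carried double-stranded probes, each with a 34-nt variable region. These regions held direct-repeat seeds, single-nucleotide variants, half-site ablations and random human genomic background sequences. Ligand-free nuclear receptor dimers were incubated on the arrays for 1 h, antibodies against each partner (one per run) detected binding, and scanned fluorescence was regression-normalized. Binding z-scores take the random background probes as reference.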

Sequence | PBM binding z-score
TCATATAGGTAAAGGTGAAAGTAGAACGATATGA | 2.02
CCGAGTAGGTTATGCGGCATTCAGGCAACGGTGA | 0.464
TCAGCCAGGTGAAGGTAACTCAGGTACGCAGTCG | 0.673
ACTAGCAGGCCAAGTTTGGGTTACTCAAACAAAG | 0.389
CCTCGGAGGAAAACAGGAGGTCAGAGCTGCCAGA | 1.53
ATATGTTGGTTAGCTGGGGTCATTCAGACTAGGC | 2.72
GCTTACGGGCCAAAGGTTATAGCATGAATAGAAT | 1.81
GCTAGCAGGCCATTTGGGTCACTTAATGACGGGC | 1.3
ATCGAAAGGTCGAAGGTGAGTAAACCCACCCGAA | 3.88
TTACCAATGTGAAGGTCGTTGATCCCTCTGTAGA | 0.862
TCATATAGGTTATACAGGTGAAAGTCGGCATCTA | 1.51
AATACAGGGTCACTAGGCCAGAGCAGGTACGAAT | 4.16
CCAGACAAGTGAAAGGTAACTCAGTCTGGTACGC | 0.247
CCTACTGGGCCACGAAGGGTCATTGATTCAGTGA | 2.82
CAGCTTAGGTCAGGGCCAGTATAGGAGGAACGTT | 3.79
TCGCCTAGGTCATGCGGGCCAGTATAGTGTCGGC | 3.87
ATCGAAAGGTCGAGGTGAGTAAAGAGAAAGGGAA | 3.95
ATACCAAGGTGATCGTGAGGGCGTTGATACTAAC | 0.796
CCTAATGGGCCATCAGGTCATTGATATCAACGTT | 2.15
TAGCCTAGGTCATTCGGCCAGTATAGTACGCATC | 3.6

Sequence | PBM binding z-score
TAAATGAGGTTATAAGATCAGGGAACGTTGCAAA | 1.33
AGAATAAGGTTAAGATCAGGGAAACAGAATACAT | 2.46
TAGCGTAGGTCATTCAGGGGCCAGTATAGAAAGC | 3.99
TTTTGTAGATCAAGCAGGTTAAGAAAGCCTGAGT | 0.329
ATCTCTAGGTAACCAAGTTCAGTGATTGCCGAAC | 1.18
TCATATAGGTAGAAGGTGAAAGTCGGTGTGGTAA | 1.08
ACAGACAGGTGATGAAGGTAATTCAGGCTATCAT | 0.161
AGAACGAGGGAAATGAGTTGATAGCACGGGTGGC | -0.45
ACTTACGGGTCAACGAGGTTATAACACGCGTATA | 4.37
ACAGACCGGTGATGAAGGTAACTCAGGCTATCAT | -0.139
AGAATGAGGTTATACGTAGATCATGGAAGAAAGT | 1.53
TGAATGAGGTTGTAAGATCAGGGAACGTTGCAAA | 0.0234
ACTAGCAGGCCAAGTTTGGGACACTCAAACAAAG | 0.366
CGTCAAAGTTCAGGGTAACGTAACAGAAAGCAGC | 4.33
ACAATTAGTTGAGACGAGGGCAACCGATAGGTTG | 1.14
TCGAGTAGGTTAGTCGGGGCATTCAGCCAACATA | 0.351
CAAACTCGGTCAAGGTCAAAGTCGGTTTGTGCCA | 4.49
CCTACTGGGACATCAGGTCATTGATATCAACGTT | 1.99
AGTCAAAGTTCAGGACGGGGTAACGTAAAGCACG | 4.13
ATCTCTAGGTAAAGATAGTTTAGTGAATGCAAAT | 0.0107
